# Data published in the supplement of paper PMC8728848.
# This is one part of a sample in which the strongest signals are shown more often than they occur.
# B1: Neuropilin-2 (Homo sapiens), O60462 (protein)
# chain: MDMFPLTWVFLALYFSRHQVRGQPDPPCGGRLNSKDAGYITSPGYPQDYPSHQNCEWIVYAPEPNQKIVLNFNPHFEIEKHDCKYDFIEIRDGDSESADLLGKHCGNIAPPTIISSGSMLYIKFTSDYARQGAGFSLRYEIFKTGSEDCSKNFTSPNGTIESPGFPEKYPHNLDCTFTILAKPKMEIILQFLIFDLEHDPLQVGEGDCKYDWLDIWDGIPHVGPLIGKYCGTKTPSELRSSTGILSLTFHTDMAVAKDGFSARYYLVHQEPLENFQCNVPLGMESGRIANEQISASSTYSDGRWTPQQSRLHGDDNGWTPNLDSNKEYLQVDLRFLTMLTAIATQGAISRETQNGYYVKSYKLEVSTNGEDWMVYRHGKNHKVFQANNDATEVVLNKLHAPLLTRFVRIRPQTWHSGIALRLELFGCRVTDAPCSNMLGMLSGLIADSQISASSTQEYLWSPSAARLVSSRSGWFPRIPQAQPGEEWLQVDLGTPKTVKGVIIQGARGGDSITAVEARAFVRKFKVSYSLNGKDWEYIQDPRTQQPKLFEGNMHYDTPDIRRFDPIPAQYVRVYPERWSPAGIGMRLEVLGCDWTDSKPTVETLGPTVKSEETTTPYPTEEEATECGENCSFEDDKDLQLPSGFNCNFDFLEEPCGWMYDHAKWLRTTWASSSSPNDRTFPDDRNFLRLQSDSQREGQYARLISPPVHLPRSPVCMEFQYQATGGRGVALQVVREASQESKLLWVIREDQGGEWKHGRIILPSYDMEYQIVFEGVIGKGRSGEIAIDDIRISTDVPLENCMEPISAFAGENFKVDIPEIHEREGYEDEIDDEYEVDWSNSSSATSGSGAPSTDKEKSWLYTLDPILITIIAMSSLGVLLGATCAGLLLYCTCSYSGLSSRSCTTLENYNFELYDGLKHKVKMNHQKCCSEA
# What was measured:
# Assay in all cases: glycan array binding signal (z-score within array); higher = stronger binding
# Conditions in all cases: glycan notation: IUPAC condensed, linker removed
# [1] = molecular target: Fuc(a1-2)Gal(b1-3)GalNAc(b1-3)Gal
# Summary of the method: (§1)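 Glycan array data came from 3228 arrays in the Consortium for Functional Glycomics database, and only arrays with an available protein sequence were kept. Glycan names were put into IUPAC-condensed notation, and columns mapping to the same glycan were averaged. The binding signal is a within-array Z-score, averaged across arrays of one protein sequence run at different concentrations or buffers and across linkers. A negative Z-score can be read as non-binding.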
# [2] = molecular target: Fuc(a1-2)Gal(b1-4)GlcNAc(b1-2)Man(a1-3)[Fuc(a1-2)Gal(b1-4)GlcNAc(b1-2)Man(a1-6)]Man(b1-4)GlcNAc(b1-4)GlcNAc
# Summary of the method: as §1
# [3] = molecular target: Fuc(a1-2)Gal(b1-4)[Fuc(a1-3)]GlcNAc
# Summary of the method: as §1
# [4] = molecular target: Fuc(a1-2)[GalNAc(a1-3)]Gal(b1-3)GlcNAc(b1-2)Man(a1-3)[Fuc(a1-2)[GalNAc(a1-3)]Gal(b1-3)GlcNAc(b1-2)Man(a1-6)]Man(b1-4)GlcNAc(b1-4)GlcNAc
# Summary of the method: as §1
# [5] = molecular target: Fuc(a1-2)[GalNAc(a1-3)]Gal(b1-4)Glc
# Summary of the method: as §1
# [6] = molecular target: Fuc(a1-3)[Gal(b1-4)]Glc6S
# Summary of the method: as §1
# [7] = molecular target: Fuc(a1-3)[Gal(b1-4)]GlcNAc(b1-4)Gal(b1-4)[Fuc(a1-3)]GlcNAc(b1-4)Gal(b1-4)[Fuc(a1-3)]GlcNAc
# Summary of the method: as §1
# [8] = molecular target: Fuc(a1-3)[Gal3S(b1-4)]Glc6S
# Summary of the method: as §1
# [9] = molecular target: Fuc(a1-3)[Gal3S(b1-4)]GlcNAc
# Summary of the method: as §1
# [10] = molecular target: Gal(b1-3)GalNAc(a1-3)[Fuc(a1-2)]Gal(b1-4)Glc
# Summary of the method: as §1
# [11] = molecular target: Gal(b1-3)[Fuc(a1-4)]GlcNAc
# Summary of the method: as §1
# [12] = molecular target: Gal(b1-3)[Fuc(a1-4)]GlcNAc(b1-2)Man(a1-3)[Gal(b1-3)[Fuc(a1-4)]GlcNAc(b1-2)Man(a1-6)]Man(b1-4)GlcNAc(b1-4)GlcNAc
# Summary of the method: as §1
# [13] = molecular target: Gal(b1-4)GlcNAc(b1-3)Gal(b1-3)GlcNAc
# Summary of the method: as §1
# Gal3S4S(b1-4)GlcNAc = molecular target: Gal3S4S(b1-4)GlcNAc
# Summary of the method: as §1
# GalNAc(b1-4)GlcNAc = molecular target: GalNAc(b1-4)GlcNAc
# Summary of the method: as §1
# [14] = molecular target: GlcNAc(a1-4)Gal(b1-3)GlcNAc
# Summary of the method: as §1
# [15] = molecular target: GlcNAc(a1-4)Gal(b1-4)GalNAc
# Summary of the method: as §1
# [16] = molecular target: GlcNAc(a1-4)Gal(b1-4)GlcNAc(b1-3)Gal(b1-4)Glc
# Summary of the method: as §1
# [17] = molecular target: GlcNAc(a1-4)Gal(b1-4)GlcNAc(b1-3)Gal(b1-4)[Fuc(a1-3)]GlcNAc(b1-3)Gal(b1-4)[Fuc(a1-3)]GlcNAc
# Summary of the method: as §1
# GlcNAc(b1-4)GlcNAc = molecular target: GlcNAc(b1-4)GlcNAc
# Summary of the method: as §1
# [18] = molecular target: Man(a1-2)Man(a1-2)Man(a1-6)[Man(a1-3)]Man
# Summary of the method: as §1
# [19] = molecular target: Man(a1-2)Man(a1-3)[Man(a1-2)Man(a1-6)]Man
# Summary of the method: as §1
# [20] = molecular target: Man(a1-2)Man(a1-3)[Man(a1-2)Man(a1-6)]Man(a1-6)[Man(a1-2)Man(a1-2)Man(a1-3)]Man
# Summary of the method: as §1
# [21] = molecular target: Neu5Ac(a2-3)Gal(b1-4)GlcNAc(b1-2)Man(a1-3)[Neu5Ac(a2-6)Gal(b1-4)GlcNAc(b1-2)Man(a1-6)]Man(b1-4)GlcNAc(b1-4)GlcNAc
# Summary of the method: as §1
# [22] = molecular target: Neu5Ac(a2-3)Gal(b1-4)GlcNAc(b1-6)[Neu5Ac(a2-3)Gal(b1-3)]GalNAc
# Summary of the method: as §1
# [23] = molecular target: Neu5Ac(a2-3)Gal(b1-4)[Fuc(a1-3)]GlcNAc(b1-3)Gal
# Summary of the method: as §1
# [24] = molecular target: Neu5Ac(a2-3)Gal(b1-4)[Fuc(a1-3)]GlcNAc(b1-3)Gal(b1-4)GlcNAc
# Summary of the method: as §1
# [25] = molecular target: Neu5Ac(a2-3)GalNAc(b1-4)GlcNAc
# Summary of the method: as §1
# [26] = molecular target: Neu5Ac(a2-3)[GalNAc(b1-4)]Gal(b1-4)Glc
# Summary of the method: as §1
# Neu5Ac(a2-6)Gal(b1-4)Glc = molecular target: Neu5Ac(a2-6)Gal(b1-4)Glc
# Summary of the method: as §1
binder,measurement,setting,value
B1,glycan array binding signal (z-score),[1],1.26
same,glycan array binding signal (z-score),[2],3.21
same,glycan array binding signal (z-score),[3],0.117
same,glycan array binding signal (z-score),[4],-0.324
same,glycan array binding signal (z-score),[5],-0.637
same,glycan array binding signal (z-score),[6],0.81
same,glycan array binding signal (z-score),[7],-0.508
same,glycan array binding signal (z-score),[8],6.67
same,glycan array binding signal (z-score),[9],0.282
same,glycan array binding signal (z-score),[10],-0.835
same,glycan array binding signal (z-score),[11],0.255
same,glycan array binding signal (z-score),[12],5.64
same,glycan array binding signal (z-score),[13],-0.249
same,glycan array binding signal (z-score),Gal3S4S(b1-4)GlcNAc,-0.032
same,glycan array binding signal (z-score),GalNAc(b1-4)GlcNAc,-0.284
same,glycan array binding signal (z-score),[14],1.66
same,glycan array binding signal (z-score),[15],6.59
same,glycan array binding signal (z-score),[16],1.04
same,glycan array binding signal (z-score),[17],10.4
same,glycan array binding signal (z-score),GlcNAc(b1-4)GlcNAc,-0.129
same,glycan array binding signal (z-score),[18],-0.323
same,glycan array binding signal (z-score),[19],-0.496
same,glycan array binding signal (z-score),[20],-0.552
same,glycan array binding signal (z-score),[21],-0.501
same,glycan array binding signal (z-score),[22],-0.664
same,glycan array binding signal (z-score),[23],-0.587
same,glycan array binding signal (z-score),[24],3.79
same,glycan array binding signal (z-score),[25],0.369
same,glycan array binding signal (z-score),[26],-0.339
same,glycan array binding signal (z-score),Neu5Ac(a2-6)Gal(b1-4)Glc,0.038
